Bioassay records: PubChem, several laboratories
Most compounds without a hit are left out; they make up all but 4.7% or so of the library.
KLK7 zymogen act = proKLK7 (human) activation, primary screen; P49862; purified proKLK7, EDANS-DABCYL substrate fluorescence; 100% is mature enzyme control, 0% vehicle; activation, % at 7 µM; 370,000 tested, 0.9% active; AID 652039;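 active means activation above the mean of all tested compounds plus 3 SD, computed per campaign excluding outliers beyond control limits, cut at about 13% in these data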
ADAM17 inh = inhibitors of human ADAM17 | recombinant ADAM17, EDANS/DABCYL FRET peptide cleavage | inhibition, % at 6.95 µM | 370,000 tested, 0.83% active | P78536;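 active means inhibition above the mean of compounds lying between control limits plus 3 SD, set per campaign, cut at about 8.5% in these data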
ADAM10 inh = inhibits human ADAM10 | 370,000 tested, 0.62% active | recombinant ADAM10, EDANS/DABCYL FRET peptide cleavage, 3 h | O14672 | inhibition, % at 7 µM;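 active means inhibition above a per-campaign cutoff equal to the mean of compounds falling between control-based bounds plus 3 SD, cut at about 20% in these data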
MPTP block = blocks calcium-induced mitochondrial swelling; isolated mouse mitochondria, Ca2+ swelling absorbance, 30 min; inhibition, % at 10 µM; 360,000 tested, 1.4% active; AID 602449;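 active means inhibition of 50% or more, scaled per plate between neutral and stimulator controls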
rCAG binder = molecules binding r(CAG) RNA repeats; r(CAG) RNA repeat, TO-PRO-1 dye displacement fluorescence; inhibition, % at 3 µM; 370,000 tested, 1.3% active; AID 651821;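 active means inhibition above the plate cutoff, the mean of all test compounds on that plate plus 3 SD, cut at about 35% in these data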;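 further: higher means more dye released from RNA so lower well fluorescence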
DSG3 Ab inh = blocks pemphigus antibody binding to human desmoglein-3. DSG3-coupled beads, scFv-anti-DSG3-GFP binding, flow cytometry; active compounds read low. binding (percent of control), % at 10 µM. 310,000 tested, 0.48% active;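 active means binding more than 3 SD below its plate's average and above zero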;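 further: hits lower antibody fragment binding to DSG3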
Target sequence (P32926 whole entry, looked up, the tested form may be a part): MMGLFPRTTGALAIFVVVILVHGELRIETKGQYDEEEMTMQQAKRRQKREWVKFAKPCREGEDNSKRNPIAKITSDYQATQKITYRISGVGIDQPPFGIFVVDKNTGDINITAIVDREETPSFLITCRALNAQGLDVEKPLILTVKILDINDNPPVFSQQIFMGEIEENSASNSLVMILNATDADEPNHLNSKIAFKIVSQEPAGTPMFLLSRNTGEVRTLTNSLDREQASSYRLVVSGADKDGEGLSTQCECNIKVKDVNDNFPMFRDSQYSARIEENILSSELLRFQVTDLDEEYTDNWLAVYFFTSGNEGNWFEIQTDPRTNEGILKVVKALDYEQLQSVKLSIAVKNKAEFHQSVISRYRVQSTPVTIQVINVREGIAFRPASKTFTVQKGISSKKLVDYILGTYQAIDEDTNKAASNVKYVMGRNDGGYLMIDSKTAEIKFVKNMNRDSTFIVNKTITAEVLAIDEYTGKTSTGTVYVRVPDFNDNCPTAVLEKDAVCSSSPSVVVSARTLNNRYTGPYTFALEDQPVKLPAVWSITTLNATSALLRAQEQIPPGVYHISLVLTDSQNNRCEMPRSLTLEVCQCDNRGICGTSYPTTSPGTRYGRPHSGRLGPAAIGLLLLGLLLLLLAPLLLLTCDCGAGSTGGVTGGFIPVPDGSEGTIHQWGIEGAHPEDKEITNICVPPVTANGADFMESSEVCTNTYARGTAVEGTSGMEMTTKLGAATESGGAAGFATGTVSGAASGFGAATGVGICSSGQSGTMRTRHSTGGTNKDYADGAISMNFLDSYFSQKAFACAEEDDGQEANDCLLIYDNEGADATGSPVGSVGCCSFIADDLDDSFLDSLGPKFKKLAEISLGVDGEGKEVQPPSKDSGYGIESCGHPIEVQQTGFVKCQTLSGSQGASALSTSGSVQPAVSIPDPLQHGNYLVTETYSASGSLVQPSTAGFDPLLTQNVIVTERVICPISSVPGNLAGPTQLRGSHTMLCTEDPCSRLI
Large screens that a line does not name were inactive.

O=C(CCCN1C(=O)/C(=C/c2cccs2)SC1=S)Nc1cccnc1	DSG3 Ab inh 68
Cc1ccc(S(=O)(=O)Nc2cc(=O)[nH]c(SCC(=O)Nc3cccc(C(F)(F)F)c3)n2)cc1	none
CCOC(=O)CSc1ccc(S(=O)(=O)N(C)C2CCCCC2)cc1[N+](=O)[O-]	ADAM10 inh 23.6
CCOc1ccc(Nc2ncnc3c2cnn3-c2ccccc2)cc1	DSG3 Ab inh 48
CCOC(=O)c1nn(-c2ccccc2)c(=O)c2c(N)scc12	none
CCOc1cc(OCC)cc(C(=O)NC(=S)Nc2cccc(C(F)(F)F)c2)c1	none
Cc1ccc2c(CN(C)Cc3ccccc3)cc(=O)oc2c1C	DSG3 Ab inh 64
Cc1cccc(NS(=O)(=O)c2ccc(NC(=O)CN(c3cc([N+](=O)[O-])ccc3C)S(C)(=O)=O)cc2)c1	ADAM17 inh 14, ADAM10 inh 36
C=C(C)C(=O)Nc1cccc(C2=NOC3(C2)C[C@@H](C(N)=O)N(C(=O)/C(C)=C/C)C3)c1 (stereo partly drawn)	DSG3 Ab inh 89
C[C@H](CO)N1C[C@H](C)[C@@H](CN(C)C(=O)Nc2ccccc2)OCc2cn(nn2)CCCC1=O	none (no result: MPTP block, DSG3 Ab inh)
CN(C)S(=O)(=O)n1cc(/C=C(\NC(=O)c2ccccc2F)C(=O)N2CCOCC2)c2ccccc21	DSG3 Ab inh 18
CC(CCC(=O)NN)C1CCC2C3CCC4CC(O)CCC4(C)C3CCC12C (stereo not drawn)	none
CCOC(=O)C1(Cc2cccc(Cl)c2)CCCN(C(=O)c2ccc(C)nc2)C1 (stereo not drawn)	DSG3 Ab inh 67
CCNC(=O)N1CCN(c2ccc(N3CCN(C(=O)NCC)[C@@H](C)C3)c(C)c2)[C@@H](C)C1	none (no result: MPTP block, DSG3 Ab inh)
O=C(c1ccc([N+](=O)[O-])cc1[N+](=O)[O-])n1cnc2ccccc21	DSG3 Ab inh 79
NNC(=S)Nc1ccc(S(=O)(=O)N2CCOCC2)cc1	none
CC(C)(C)c1ccc(OCCCC(=O)Nc2cccc(S(=O)(=O)N3CCOCC3)c2)cc1	none
O=c1cc(-c2ccc(O)cc2)oc2c(-c3c(O)cc(O)c4c(=O)cc(-c5ccc(O)cc5)oc34)c(O)cc(O)c12	rCAG binder 94.4
COc1cc(/C=N/NC(=O)c2cc(-c3cccs3)nc3ccccc23)ccc1O	none
O=C(NNC(=S)NC(=O)c1ccccc1Cl)c1cccc([N+](=O)[O-])c1	none
Cc1ccc(S(=O)(=O)C(C#N)c2nc3ccccc3nc2N2CC(C)OC(C)C2)cc1C (stereo not drawn)	rCAG binder 39
Cc1ccc2c(n1)sc1c(-c3ccc(Br)cc3)c(C#N)c(N)nc12	DSG3 Ab inh 74.3
Cc1ccc(S(=O)c2ccc([N+](=O)[O-])c3nonc23)cc1 (stereo not drawn)	rCAG binder 63
Cc1ccccc1C(=O)N[C@H](C(=O)N1CCC[C@H]1C(=O)NCCc1ccccc1Cl)C(C)C	none (no result: MPTP block, DSG3 Ab inh)
N/N=C1\CCCc2c1[nH]c1ccc([N+](=O)[O-])cc21	none
CCOc1ccc(C(=O)OCC(=O)Nc2cc(S(=O)(=O)N3CCOCC3)ccc2N2CCOCC2)cc1	DSG3 Ab inh -19
C#CCNC(=O)C[C@H]1C[C@@]2(C(=O)OC)C(=C[C@H](COCc3ccccc3)O[C@@H]2C)N(CCC2=CCCCC2)C1=O	none (no result: MPTP block, DSG3 Ab inh)
O=C(NC(=S)Nc1cnc2ccccc2c1)c1ccccc1	none
CCS(=O)(=O)Nc1ccc2c(c1)C(=O)N(C)[C@@H]1CC[C@H](CC(=O)NCCCN3CCOCC3)O[C@H]1CO2	none (no result: MPTP block, DSG3 Ab inh)
Cc1ccc(S(=O)(=O)N/N=C/c2cc(Br)ccc2O)cc1	none
COc1ccc(-c2cc(C(=O)NCCc3ccccc3)no2)cc1OC	DSG3 Ab inh 75
CC(C)CNC(=O)OCc1cn(Cc2cccc(F)c2F)nn1	none (no result: MPTP block, DSG3 Ab inh)
CCc1ccc(NC(=O)C(=O)NNC(=O)c2cccc(OC)c2)cc1	none
N#Cc1c(NC(=O)CSc2ncn[nH]2)sc2c1CCCC2	none
CCCC/C=C1/[C@@H](CC)N(Cc2ccc(OC)cc2OC)C2=N[C@H](c3ccccc3)CC(=O)N21	none (no result: KLK7 zymogen act, MPTP block, rCAG binder, DSG3 Ab inh)
CC(=O)Nc1ccc(NC(=O)CSc2ccc(-c3ccc4c(c3)OCO4)nn2)cc1	DSG3 Ab inh 60.2
CCOC(=O)C1=C(C)NC(SCC(=O)OC)=C(C#N)C1c1ccc(C(=O)OC)cc1 (stereo not drawn)	none
COC(=O)[C@]12CCCCC=C1N(Cc1ccc(OC)cc1)C(=O)[C@@H]2CC(=O)N1CCOCC1	none (no result: MPTP block, DSG3 Ab inh)
O=C(O)CC(CNS(=O)(=O)c1cccc2nsnc12)c1ccccc1 (stereo not drawn)	DSG3 Ab inh 40.2
Cc1cccc(NC(=O)c2c([N+](=O)[O-])c(C(C)(C)C)nn2C)c1	none
COc1ccc(CN2C(=O)C(CC(=O)NCc3ccco3)CC(C(=O)N3CCOCC3)=C2C)cc1 (stereo not drawn)	none
O=C(C(=O)N1CCC(CNS(=O)(=O)c2ccc(OC(F)(F)F)cc2)CC1)c1cc2ccccc2o1	none (no result: MPTP block, DSG3 Ab inh)
CCOC(=O)N1CCC(NC(=O)c2cc3c(-c4ccc(Cl)cc4)nn(C)c3s2)CC1	DSG3 Ab inh 91
CNC(=O)COC(=O)c1cc(-c2ccco2)nc2ccccc12	KLK7 zymogen act 130
CCc1nc(N[C@@H](Cc2c[nH]c3ccccc23)C(=O)O)c2oc3ccccc3c2n1	rCAG binder 36.5
CSc1nsc(/C=C/Nc2ccc(C(=O)O)cc2)c1C#N	rCAG binder 46.3
c1coc(-c2nc3ccccc3nc2-c2ccco2)c1	rCAG binder 52
COc1ccc(Nc2ncnc3c2cnn3-c2cccc(C)c2)cc1OC	DSG3 Ab inh 34
C=C(Br)CN1[C@@H](Cc2ccccc2)[C@H](O)[C@@]23C=C[C@@H](C[C@@H]2S1(=O)=O)O3	DSG3 Ab inh 86
Cc1ccc(N(Cc2ccccc2)C(=O)CSC(C)C(=O)Nc2cc(C)on2)cc1 (stereo not drawn)	none
Cc1[nH][nH]c(=O)c1C(c1ccc(-c2ccc(Cl)c(Cl)c2)o1)c1c(C)[nH][nH]c1=O	rCAG binder 38
COc1ccc(N=C2S/C(=C\c3ccc(OCC(=O)O)cc3)C(=O)N2CCc2c[nH]c3ccccc23)cc1	ADAM17 inh 9.2, rCAG binder 68.4, DSG3 Ab inh 46.1
COc1cc(CNCCSc2nnnn2C)cc(Br)c1OCc1ccc(F)cc1	none
COc1cc(C2Nc3cccc4cccc(c34)N2)cc(OC)c1O	rCAG binder 36
COC(=O)c1c(-c2ccc(OC)cc2)sc2ccc(N3CCOCC3)cc12	DSG3 Ab inh 66
N=C1N(C(=O)OCc2ccccc2)/C(=C\C2=CCCCC2)C(Cc2ccccc2)N1Cc1ccccc1 (stereo not drawn)	none (no result: MPTP block, DSG3 Ab inh)
N#Cc1ccc(CSc2nnc(-c3ccccn3)n2-c2ccccc2)cc1	none
O=S(=O)(c1ccc(F)cc1)N1CCCc2nc(-c3ccccc3)ccc21	none (no result: MPTP block, DSG3 Ab inh)
COc1ccc(NC(=O)CCn2c(=S)[nH]c3ccccc3c2=O)cc1OC	DSG3 Ab inh 63
